Inconclusive results are not listed. The source made the active and inactive calls. The call rests on the fitted dose curve; in most records, active means well fitted cell-killing curve with a large enough effect in the repeat runs; inconclusive means weak or mixed curves, or effect the other way; inactive means flat fitted curve, though single readings scatter.
assay: qHTS assay to identify small molecule antagonists of the constitutive androstane receptor (CAR) signaling pathway - cell viability counter screen (AID 1224837); conditions: HepG2-CYP2B6-hCAR viability, CellTiter-Fluor, 23 h, co-treated with 50 nM CITCO; series mostly up to 92.4 µM; activity change, negative = cytotoxicity: at the top concentration; further: nearly all actives have a fitted effect of over 45% in size
Text: National Center for Advancing Translational Sciences [NCATS]
NIH Chemical Genomics Center [NCGC]
U.S. Environmental Protection Agency [EPA]
National Institutes of Environmental Health Sciences [NIEHS]
National Toxicology Program [NTP]
U.S. Food and Drug Administration [FDA]
The constitutive androstane receptor (CAR) is a nuclear receptor which regulates multiple drug metabolizing enzymes (DMEs) and transporters. Activating CAR will generally increase the transcription and subsequent translation of CYP2B6 and CYP3A4. These two DMEs represent about 50% of the drug metabolizing potential in the body. When CAR is deactivated, the metabolizing potential in the body will decrease, subsequently increasing the toxicity in the body or lowering the therapeutic potential of a pro-drug. Recently, there have also been studies performed indicating CARs role in energy metabolism and cancer therapy. Therefore, inhibiting CARs activity could have a potential effect on diabetes and cancer. Identifying environmental toxins and compounds which modulate CAR, through the use of the Tox21 10K compound collection, will be an important step in determining the toxicity and potential therapeutic effects these factors will have on the human body. To differentiate true CAR antagonists from cytotoxic substances, the assay is multiplexed with a cell viability assay.
Tox21 Assay Protocol Summary:
A double-stable (hCAR and CYP2B6-2.2kb) transfected cell line, derived from human hepatoma (HepG2) cells, was utilized for the duration of the quantitative high-throughput screens. The HepG2-CYP2B6-hCAR cells were dispensed at 2500 cells/4 uL/well in 1536-well white solid bottom plates using a Multidrop Combi. After the assay plates were incubated at 37 C/5% CO2 for 4 hrs, 23 nL of compounds at 15 concentrations (from 5-48 columns) or positive control (from 1 to 4 columns) were transferred to the assay plates using a Pintool station. One uL of CITCO (final concentration = 50 nM) was added, using a Flying Reagent Dispenser, inside each well. After a 23 hr incubation period at 37 C/5% CO2, 1 uL of CellTiter-Fluor reagent was added into each well of the assay plates using a Flying Reagent Dispenser. The fluorescence intensity in the plates was then measured using a ViewLux plate reader.
On the % scale 0 is the no-effect control and ±100 the full control effect.

SMILES	activity change, negative = cytotoxicity	Potency
O=C(NC(=O)c1c(F)cccc1F)Nc1cc(Cl)c(F)c(Cl)c1F	0.793% (inactive)	
c1ccc2c(c1)CCNC2	-9.91% (inactive)	
CCCOC(=O)Cc1ccc(OCC(=O)N(CC)CC)c(OC)c1	3.89% [at 42.5 µM] (inactive)	
NNCc1ccccc1	0.488% (inactive)	
CC(C)N(Cc1ccccc1)C(=O)C(C)(C)C	3.91% (inactive)	
C[C@@H](N)[C@@H](O)c1ccccc1	-4.37% [at 42.5 µM] (inactive)	
O=C(O)c1c(Cl)ccc2cc(Cl)cnc12	-4.96% (inactive)	
ClCOCCl	0.0493% (inactive)	
Brc1c(Br)c(Br)c(Br)c(Br)c1Br	-3.15% [at 8.39 µM] (inactive)	
C=C1CC[C@@]2(O)[C@H]3Cc4ccc(O)c5c4[C@@]2(CCN3CC2CC2)[C@H]1O5	1.26% [at 42.5 µM] (inactive)	
CCC1(c2cccc(O)c2)CCCCN(C)C1 (stereo not given)	-5.09% [at 42.5 µM] (inactive)	
CC[C@H](N)c1ccccc1	0.405% (inactive)	
CNC(=O)O/N=C(/CSC)C(C)(C)C	2.79% (inactive)	
c1cncc([C@@H]2CCCCN2)c1	1.7% (inactive)	
COc1cccc([C@@]2(O)CCCC[C@@H]2CN(C)C)c1	-1.16% [at 42.5 µM] (inactive)	
CC(C)(O)C(Cl)(Cl)Cl	0.202% [at 42.5 µM] (inactive)	
O=C/C=C/c1ccco1	-3.26% (inactive)	
O=C(Cl)c1ccccc1	-0.0608% (inactive)	
CCC1(c2ccccc2)C(=O)N(COC)C(=O)N(COC)C1=O	5.36% [at 42.5 µM] (inactive)	
Clc1nc(Cl)nc(Nc2ccccc2Cl)n1	5.16% (inactive)	

SMILES	activity change, negative = cytotoxicity	Potency
COC(=O)[C@@H](N)CCCN/C(N)=N/[N+](=O)[O-]	2.78% [at 42.5 µM] (inactive)	
CCCCOC(C)=O	2.82% (inactive)	
CC[C@@H](CO)NC(=O)[C@@H]1C=C2c3cccc4[nH]cc(c34)C[C@H]2N(C)C1	4.6% [at 42.5 µM] (inactive)	
CCNP(=S)(OC)O/C(C)=C/C(=O)OC(C)C (stereo not given)	13.1% (inactive)	
CC(C)C(C)(N)C#N (stereo not given)	9.41% (inactive)	
Cc1cccc2sc3nncn3c12	3.37% (inactive)	
CCN(CC)C1CCCCC1	2.01% (inactive)	
CC(C)NCC(O)c1ccc([N+](=O)[O-])cc1 (stereo not given)	-17.4% [at 42.5 µM] (inactive)	
Clc1cc2c(cc1Cl)Oc1cc(Cl)c(Cl)cc1O2	-2.86% [at 0.349 µM] (inactive)	
CCOC(=O)C(SP(=S)(OC)OC)c1ccccc1 (stereo not given)	0.927% (inactive)	
CON(C)C(=O)Nc1ccc(Br)cc1	-8.8% (inactive)	
COC1=CC(=O)O[C@@H](/C=C/c2ccccc2)C1	6.05% (inactive)	
COP(=O)(O)OC	5.04% (inactive)	
CN(CCO)CCO	7.28% (inactive)	
BrCCc1ccccc1	0.173% (inactive)	
CC(C)(C)c1cc(O)ccc1O		inactive
CC(C)(C)NC[C@H](O)c1ccc(O)cc1Cl	-1.51% [at 42.5 µM] (inactive)	
CN(C)C1CCCCC1	-2.71% (inactive)	
O=[N+]([O-])CCO	0.888% (inactive)	
O=C(Cl)OCc1ccccc1	10.8% (inactive)	

— PubChem BioAssay (Tox21)
